{"source": "a collection of fitness landscapes (doi:10.1126/science.1257360)", "parents": {"B1": {"name": "PhoQ; a variant is named by its letters at X, in order, P23837 (parent)", "chain": "MKKLLRLFFPLSLRVRFLLATAAVVLVLSLAYGMVALIGYSVSFDKTTFRLLRGESNLFYTLAKWENNKLHVELPENIDKQSPTMTLIYDENGQLLWAQRDVPWLMKMIQPDWLKSNGFHEIEADVNDTSLLLSGDHSIQQQLQEVREDDDDAEMTHSVAVNVYPATSRMPKLTIVVVDTIPVELKSSYMVWSWFIYVLSANLLLVIPLLWVAAWWSLRPIEALAKEVRELEEHNRELLNPATTRELTSLVRNLNRLLKSERERYDKYRTTLTDLTHSLKTPLXXLQXXLRSLRSEKMSVSDAEPVMLEQISRISQQIGYYLHRASMRGGTLLSRELHPVAPLLDNLTSALNKVYQRKGVNISLDISPEISFVGEQNDFVEVMGNVLDNACKYCLEFVEISARQTDEHLYIVVEDDGPGIPLSKREVIFDRGQRVDTLRPGQGVGLAVAREITEQYEGKIVAGESMLGGARMEVIFGRQHSAPKDE"}}, "note": "Whole data set: some 140,000 sequences, median “enrichment ratio after two sorts for PhoP signalling” near 0, cut for the highest 2% near 11. The entries come from a sample that favours the highest values as a whole.", "data": [{"variants_of": "B1", "experiment": "enrichment ratio after two sorts for PhoP signalling (ratio (wild type AVST 3.29)); higher = more functional", "conditions": "with PhoP (E. coli)", "values": [{"variant": "ILLC", "enrichment ratio": "≤ 0.25"}, {"variant": "TKRF", "enrichment ratio": "≤ 0.25"}, {"variant": "EMVN", "enrichment ratio": "≤ 0.25"}, {"variant": "VCYH", "enrichment ratio": "≤ 0.25"}, {"variant": "HYMK", "enrichment ratio": "≤ 0.25"}, {"variant": "KEFY", "enrichment ratio": "≤ 0.25"}, {"variant": "LSFV", "enrichment ratio": 5.15}, {"variant": "SLYE", "enrichment ratio": "≤ 0.25"}, {"variant": "NVML", "enrichment ratio": "≤ 0.25"}, {"variant": "FVML", "enrichment ratio": 13.2}, {"variant": "TVML", "enrichment ratio": 1.47}, {"variant": "EIFI", "enrichment ratio": "≤ 0.25"}, {"variant": "NLQN", "enrichment ratio": "≤ 0.25"}, {"variant": "IMRF", "enrichment ratio": "≤ 0.25"}, {"variant": "TCKR", "enrichment ratio": "≤ 0.25"}, {"variant": "CDCR", "enrichment ratio": "≤ 0.25"}, {"variant": "TCCR", "enrichment ratio": 13.1}, {"variant": "TEKR", "enrichment ratio": "≤ 0.25"}, {"variant": "VECR", "enrichment ratio": "≤ 0.25"}, {"variant": "TECR", "enrichment ratio": 16.3}, {"variant": "QFGW", "enrichment ratio": "≤ 0.25"}, {"variant": "KPGY", "enrichment ratio": "≤ 0.25"}, {"variant": "KAWY", "enrichment ratio": "≤ 0.25"}, {"variant": "VNCT", "enrichment ratio": 1.24}, {"variant": "MEFD", "enrichment ratio": "≤ 0.25"}, {"variant": "TGCH", "enrichment ratio": 10.6}, {"variant": "AHCH", "enrichment ratio": 2.08}, {"variant": "NQCH", "enrichment ratio": "≤ 0.25"}, {"variant": "AICH", "enrichment ratio": 15.1}, {"variant": "RGCH", "enrichment ratio": "≤ 0.25"}, {"variant": "AGCH", "enrichment ratio": 11.6}, {"variant": "AQCH", "enrichment ratio": 32.7}, {"variant": "AQTH", "enrichment ratio": "≤ 0.25"}, {"variant": "WICH", "enrichment ratio": "≤ 0.25"}, {"variant": "MICD", "enrichment ratio": "≤ 0.25"}, {"variant": "EHIV", "enrichment ratio": "≤ 0.25"}, {"variant": "FHVI", "enrichment ratio": "≤ 0.25"}, {"variant": "GTWL", "enrichment ratio": "≤ 0.25"}, {"variant": "IFFD", "enrichment ratio": "≤ 0.25"}, {"variant": "KVLP", "enrichment ratio": "≤ 0.25"}, {"variant": "LFKL", "enrichment ratio": "≤ 0.25"}, {"variant": "ATLT", "enrichment ratio": 10.2}, {"variant": "KYLI", "enrichment ratio": "≤ 0.25"}, {"variant": "ATLS", "enrichment ratio": 10.6}, {"variant": "SILI", "enrichment ratio": 4.12}, {"variant": "QPLI", "enrichment ratio": "≤ 0.25"}, {"variant": "STLI", "enrichment ratio": 12.4}, {"variant": "ATLI", "enrichment ratio": 15.7}, {"variant": "SQLI", "enrichment ratio": 11.8}, {"variant": "SPLI", "enrichment ratio": "≤ 0.25"}, {"variant": "FTLI", "enrichment ratio": 10.3}, {"variant": "YTLI", "enrichment ratio": 12.8}, {"variant": "DPLI", "enrichment ratio": "≤ 0.25"}, {"variant": "SDYI", "enrichment ratio": "≤ 0.25"}, {"variant": "CPPL", "enrichment ratio": "≤ 0.25"}, {"variant": "LICH", "enrichment ratio": "≤ 0.25"}, {"variant": "GFMC", "enrichment ratio": "≤ 0.25"}, {"variant": "RVDS", "enrichment ratio": "≤ 0.25"}, {"variant": "INFA", "enrichment ratio": "≤ 0.25"}, {"variant": "TVQC", "enrichment ratio": 4.14}, {"variant": "FEAI", "enrichment ratio": "≤ 0.25"}, {"variant": "LSQY", "enrichment ratio": "≤ 0.25"}, {"variant": "GALA", "enrichment ratio": 2.12}, {"variant": "KALI", "enrichment ratio": "≤ 0.25"}, {"variant": "KQLI", "enrichment ratio": "≤ 0.25"}, {"variant": "NALI", "enrichment ratio": 4.49}, {"variant": "YALI", "enrichment ratio": 13.3}, {"variant": "SALI", "enrichment ratio": 12.2}, {"variant": "IILI", "enrichment ratio": "≤ 0.25"}, {"variant": "GALS", "enrichment ratio": 5.05}, {"variant": "GALI", "enrichment ratio": 14.1}, {"variant": "ITLI", "enrichment ratio": 8.76}, {"variant": "GTLI", "enrichment ratio": 15.8}, {"variant": "GYLI", "enrichment ratio": 0.357}, {"variant": "ERQV", "enrichment ratio": "≤ 0.25"}, {"variant": "LRKP", "enrichment ratio": "≤ 0.25"}, {"variant": "KPPH", "enrichment ratio": "≤ 0.25"}, {"variant": "TPRP", "enrichment ratio": "≤ 0.25"}, {"variant": "FDPD", "enrichment ratio": "≤ 0.25"}, {"variant": "PKVE", "enrichment ratio": "≤ 0.25"}, {"variant": "RSAQ", "enrichment ratio": "≤ 0.25"}, {"variant": "HALA", "enrichment ratio": "≤ 0.25"}, {"variant": "TTLI", "enrichment ratio": 12.4}, {"variant": "LTLI", "enrichment ratio": 0.384}, {"variant": "HALI", "enrichment ratio": 12.2}, {"variant": "CTLI", "enrichment ratio": "≤ 0.25"}, {"variant": "HFLI", "enrichment ratio": "≤ 0.25"}, {"variant": "LMQH", "enrichment ratio": "≤ 0.25"}, {"variant": "KFYQ", "enrichment ratio": "≤ 0.25"}, {"variant": "CSGS", "enrichment ratio": "≤ 0.25"}, {"variant": "WWST", "enrichment ratio": "≤ 0.25"}, {"variant": "FRNI", "enrichment ratio": "≤ 0.25"}, {"variant": "TVQN", "enrichment ratio": 12.1}, {"variant": "SPQN", "enrichment ratio": "≤ 0.25"}, {"variant": "SPQV", "enrichment ratio": "≤ 0.25"}, {"variant": "PVQQ", "enrichment ratio": "≤ 0.25"}, {"variant": "NVQK", "enrichment ratio": "≤ 0.25"}, {"variant": "FVQK", "enrichment ratio": "≤ 0.25"}, {"variant": "SPQQ", "enrichment ratio": "≤ 0.25"}, {"variant": "TVQV", "enrichment ratio": 12.7}, {"variant": "TVEN", "enrichment ratio": "≤ 0.25"}, {"variant": "TVQQ", "enrichment ratio": 12.6}, {"variant": "PVQV", "enrichment ratio": "≤ 0.25"}, {"variant": "TVQK", "enrichment ratio": 15.5}, {"variant": "DRLY", "enrichment ratio": "≤ 0.25"}, {"variant": "RFEM", "enrichment ratio": "≤ 0.25"}, {"variant": "RQMN", "enrichment ratio": "≤ 0.25"}, {"variant": "HNHV", "enrichment ratio": "≤ 0.25"}, {"variant": "THPW", "enrichment ratio": "≤ 0.25"}, {"variant": "LWEP", "enrichment ratio": "≤ 0.25"}, {"variant": "VYIW", "enrichment ratio": "≤ 0.25"}, {"variant": "GCNG", "enrichment ratio": "≤ 0.25"}, {"variant": "ANDM", "enrichment ratio": "≤ 0.25"}, {"variant": "ANGP", "enrichment ratio": "≤ 0.25"}, {"variant": "AHGH", "enrichment ratio": "≤ 0.25"}, {"variant": "ANGD", "enrichment ratio": "≤ 0.25"}, {"variant": "ANVM", "enrichment ratio": 14.9}, {"variant": "ANGR", "enrichment ratio": "≤ 0.25"}, {"variant": "ANDS", "enrichment ratio": "≤ 0.25"}, {"variant": "ANGH", "enrichment ratio": 11.6}, {"variant": "ARVA", "enrichment ratio": "≤ 0.25"}, {"variant": "ARGM", "enrichment ratio": "≤ 0.25"}, {"variant": "ANGM", "enrichment ratio": 21.9}, {"variant": "ARVM", "enrichment ratio": 14.7}, {"variant": "SWFD", "enrichment ratio": "≤ 0.25"}, {"variant": "HSAA", "enrichment ratio": "≤ 0.25"}, {"variant": "FPVD", "enrichment ratio": "≤ 0.25"}, {"variant": "VQYV", "enrichment ratio": "≤ 0.25"}, {"variant": "DVLV", "enrichment ratio": "≤ 0.25"}, {"variant": "PCEH", "enrichment ratio": "≤ 0.25"}, {"variant": "WFYE", "enrichment ratio": "≤ 0.25"}, {"variant": "LTRP", "enrichment ratio": "≤ 0.25"}, {"variant": "YRLF", "enrichment ratio": "≤ 0.25"}, {"variant": "ANCK", "enrichment ratio": 6.46}, {"variant": "ANPM", "enrichment ratio": "≤ 0.25"}, {"variant": "ANNM", "enrichment ratio": 12.9}, {"variant": "RPWW", "enrichment ratio": "≤ 0.25"}, {"variant": "HFCW", "enrichment ratio": "≤ 0.25"}, {"variant": "QNYM", "enrichment ratio": "≤ 0.25"}, {"variant": "QNGM", "enrichment ratio": 16}, {"variant": "QNHV", "enrichment ratio": "≤ 0.25"}, {"variant": "QNGD", "enrichment ratio": "≤ 0.25"}, {"variant": "QRGV", "enrichment ratio": "≤ 0.25"}, {"variant": "QNGV", "enrichment ratio": 22.1}, {"variant": "EKNQ", "enrichment ratio": "≤ 0.25"}, {"variant": "NNYE", "enrichment ratio": "≤ 0.25"}, {"variant": "HMKK", "enrichment ratio": "≤ 0.25"}, {"variant": "DNAG", "enrichment ratio": "≤ 0.25"}, {"variant": "FMVV", "enrichment ratio": "≤ 0.25"}, {"variant": "MREV", "enrichment ratio": "≤ 0.25"}, {"variant": "HMSI", "enrichment ratio": "≤ 0.25"}, {"variant": "QCTL", "enrichment ratio": "≤ 0.25"}, {"variant": "SHCI", "enrichment ratio": 6.63}, {"variant": "SHCQ", "enrichment ratio": 21.1}, {"variant": "YHCQ", "enrichment ratio": "≤ 0.25"}, {"variant": "VHCQ", "enrichment ratio": "≤ 0.25"}, {"variant": "SHCA", "enrichment ratio": 2.47}, {"variant": "THCQ", "enrichment ratio": 14.3}, {"variant": "PQRE", "enrichment ratio": "≤ 0.25"}, {"variant": "TLYI", "enrichment ratio": 0.826}, {"variant": "RITC", "enrichment ratio": "≤ 0.25"}, {"variant": "RFYH", "enrichment ratio": "≤ 0.25"}, {"variant": "FWFN", "enrichment ratio": "≤ 0.25"}, {"variant": "ERAC", "enrichment ratio": "≤ 0.25"}, {"variant": "SKRL", "enrichment ratio": "≤ 0.25"}, {"variant": "RIAL", "enrichment ratio": "≤ 0.25"}, {"variant": "SQAL", "enrichment ratio": 7.54}, {"variant": "SFAL", "enrichment ratio": "≤ 0.25"}, {"variant": "SNAL", "enrichment ratio": 12.1}, {"variant": "SIAL", "enrichment ratio": 15.1}, {"variant": "KYAL", "enrichment ratio": "≤ 0.25"}, {"variant": "SPAL", "enrichment ratio": "≤ 0.25"}, {"variant": "SKNL", "enrichment ratio": "≤ 0.25"}, {"variant": "SAAL", "enrichment ratio": 12.8}, {"variant": "SRAL", "enrichment ratio": "≤ 0.25"}, {"variant": "SKAL", "enrichment ratio": 12.2}, {"variant": "ETHL", "enrichment ratio": "≤ 0.25"}, {"variant": "VYRH", "enrichment ratio": "≤ 0.25"}, {"variant": "PVYN", "enrichment ratio": "≤ 0.25"}, {"variant": "RLWM", "enrichment ratio": "≤ 0.25"}, {"variant": "LPNQ", "enrichment ratio": "≤ 0.25"}, {"variant": "YSKE", "enrichment ratio": "≤ 0.25"}, {"variant": "NNAF", "enrichment ratio": "≤ 0.25"}, {"variant": "TTGS", "enrichment ratio": 8.05}, {"variant": "WDHH", "enrichment ratio": "≤ 0.25"}, {"variant": "GVIH", "enrichment ratio": "≤ 0.25"}, {"variant": "QAPP", "enrichment ratio": "≤ 0.25"}, {"variant": "WIAL", "enrichment ratio": "≤ 0.25"}, {"variant": "TTAL", "enrichment ratio": 18.4}, {"variant": "QEAL", "enrichment ratio": "≤ 0.25"}, {"variant": "NSAL", "enrichment ratio": "≤ 0.25"}, {"variant": "MTAL", "enrichment ratio": 5.98}, {"variant": "SLAL", "enrichment ratio": 10.6}, {"variant": "STAL", "enrichment ratio": 11.5}, {"variant": "TIAL", "enrichment ratio": 12.9}, {"variant": "NIAL", "enrichment ratio": 1.57}, {"variant": "ITAL", "enrichment ratio": 0.733}, {"variant": "SSAL", "enrichment ratio": 12.2}, {"variant": "YTAL", "enrichment ratio": "≤ 0.25"}]}]}
